# Data: PubChem BioAssay (NCATS)
# Inconclusive results are not listed. Where a call stands in place of a potency, no number is given. Active and inactive are the calls of the source. The call rests on the fitted dose curve; in most records, active means well fitted curve in the direction sought with a large enough effect; inconclusive means small, poorly fitted or top-dose-only effect, or another doubt; inactive means no such curve, though single readings can be large; an effect the other way counts as inactive or inconclusive.
# Columns and labels:
# [1] = qHTS of pediatric cancer cell lines to identify multiple opportunities for drug repurposing: Primary screen for SK-N-MC cells (AID 1347093)
# Procedure, shortened: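 Metabolically active cells were quantified by ATP-dependent luminescence (CellTiter-Glo, 15 min at room temperature) following 48 h treatment. Cells had been plated at 500-1,000 per well and settled for 5 h beforehand.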
# [2] = qHTS of pediatric cancer cell lines to identify multiple opportunities for drug repurposing: Primary screen for BT-37 cells (AID 1347094)
# Procedure, shortened: (§1)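 Plated cells (500-1,000 per well, growth media) were allowed to settle for 5 hours, treated with compound dilutions for 48 hours, then lysed with CellTiter-Glo for 15 min at room temperature before luminescence reading.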
# [3] = qHTS of pediatric cancer cell lines to identify multiple opportunities for drug repurposing: Primary screen for NB-EBc1 cells (AID 1347095)
# Procedure, shortened: as §1
# [4] = qHTS of pediatric cancer cell lines to identify multiple opportunities for drug repurposing: Primary screen for U-2 OS cells (AID 1347096); further: nearly all actives have a fitted effect of over 50% in size
# Procedure, shortened: (§2)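 Cells (500-1,000/well) in growth media were settled 5 h at 37 degrees C, then given compounds for 48 h. Viability was read as CellTiter-Glo luminescence. Primary runs used MIPE at 11 points (0.78 nM-46 µM) and NPC at 8 points (0.59 nM-46 µM); follow-ups used 11 points.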
# [5] = qHTS of pediatric cancer cell lines to identify multiple opportunities for drug repurposing: Primary screen for Saos-2 cells (AID 1347097); further: nearly all actives have a fitted effect of over 40% in size
# Procedure, shortened: as §1
# [6] = qHTS of pediatric cancer cell lines to identify multiple opportunities for drug repurposing: Primary screen for NB1643 cells (AID 1347099); further: nearly all actives have a fitted effect of over 50% in size
# Procedure, shortened: as §1
# [7] = qHTS of pediatric cancer cell lines to identify multiple opportunities for drug repurposing: Primary screen for LAN-5 cells (AID 1347100)
# Procedure, shortened: as §2
# [8] = qHTS of pediatric cancer cell lines to identify multiple opportunities for drug repurposing: Primary screen for BT-12 cells (AID 1347101); further: nearly all actives have a fitted effect of over 25% in size
# Procedure, shortened: (§3)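 Cells (500-1,000/well) rested 5 h, then received compounds for 48 h; metabolically active cells were measured by CellTiter-Glo luminescence. Final concentrations spanned up to 46 µM (MIPE, 11-point) or 0.59 nM-46 µM (NPC, 8-point) in primary screens, 11-point in follow-ups.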
# [9] = qHTS of pediatric cancer cell lines to identify multiple opportunities for drug repurposing: Primary screen for SK-N-SH cells (AID 1347098); further: nearly all actives have a fitted effect of over 65% in size
# Procedure, shortened: as §3
# [10] = qHTS of pediatric cancer cell lines to identify multiple opportunities for drug repurposing: Primary screen for Rh18 cells (AID 1347102); further: nearly all actives have a fitted effect of over 65% in size
# Procedure, shortened: as §2
# Potency means the concentration at half of the fitted maximal effect.
SMILES,Potency [1],Potency [2],Potency [3],Potency [4],Potency [5],Potency [6],Potency [7],Potency [8],Potency [9],Potency [10]
Cc1nc(-c2ccc(-c3ccc(C(=O)N4CCc5cc6c(cc54)C4(CCN(C)CC4)CO6)cc3)c(C)c2)no1,inactive,inactive,inactive,inactive,inactive,inactive,inactive,inactive,–,–
O=C(O)CCCOc1ccc(Cl)cc1Cl,inactive,inactive,inactive,inactive,inactive,inactive,inactive,–,–,–
CC[C@@H]1[C@@H](C)O[C@@](O)([C@@H](C)[C@H](O)[C@H](C)[C@H]2OC(=O)C=CC=C[C@@H](C)[C@@H]([C@@H](C)[C@@H](O)[C@H](C)[C@@]3(O)C[C@H](O[C@H]4C[C@H](O)[C@H](O)[C@H](C)O4)[C@H](CC)[C@@H](C)O3)OC(=O)C=CC=C[C@@H]2C)C[C@H]1O[C@H]1C[C@H](O)[C@H](O)[C@H](C)O1,372 nM (active),685 nM (active),418 nM (active),935 nM (active),372 nM (active),833 nM (active),372 nM (active),863 nM (active),21500 nM (active),590 nM (active)
CN(C)[C@@H]1C(=O)C(C(N)=O)=C(O)[C@@]2(O)C(=O)C3=C(O)c4c(O)cccc4[C@@](C)(O)[C@H]3[C@H](O)[C@@H]12,inactive,inactive,inactive,inactive,inactive,inactive,inactive,–,–,–
CN[C@@H](C)[C@H](O)c1ccccc1,inactive,inactive,inactive,inactive,inactive,inactive,inactive,inactive,inactive,inactive
CC(=O)[O][Hg][c]1ccccc1,531 nM (active),2190 nM (active),21100 nM (active),2660 nM (active),668 nM (active),1190 nM (active),–,–,970 nM (active),2660 nM (active)
CCOP(=O)(NC(C)C)Oc1ccc(SC)c(C)c1 (stereo not given),inactive,inactive,inactive,inactive,inactive,inactive,inactive,–,inactive,inactive
CC(C)[C@]12O[C@@H]1[C@@H]1O[C@]13[C@]1(O[C@H]1C[C@@H]1C4=C(CC[C@@]13C)C(=O)OC4)[C@H]2O,1 nM (active),1 nM (active),1 nM (active),1 nM (active),1660 nM (active),inactive,inactive,–,–,–
CCC1(CCC(C)C)C(=O)NC(=O)NC1=O,inactive,inactive,inactive,inactive,inactive,inactive,inactive,–,inactive,inactive
CC(C)N[C@@H]1CCn2c(=O)[nH]c3cccc(c32)[C@@H]1O,1050 nM (active),27300 nM (active),inactive,11800 nM (active),5260 nM (active),4180 nM (active),743 nM (active),3060 nM (active),8570 nM (active),4690 nM (active)
